A selection: hits, their analogues and other compounds. The true share with any hit is near 4%.
Caspase-7 inhib: allosteric or competitive inhibitors of human caspase-7; recombinant caspase-7, Ac-DEVD-AFC fluorescence rate; Potency, µM (top dose mostly 57.5 µM), for the others: top-dose activity change, negative = inhibition, usual class: inhibitors; actives 0.02% (n = 75,000); AID 889; active = well fitted inhibition curve with a large enough effect in the main read-out, with a control signal flat, not every such curve was filed as active; inconclusive = small, poorly fitted or top-dose-only effect, or a change in a side signal; note: % of control where 0% means no effect
Target sequence (P55210 24-198 limits assumed): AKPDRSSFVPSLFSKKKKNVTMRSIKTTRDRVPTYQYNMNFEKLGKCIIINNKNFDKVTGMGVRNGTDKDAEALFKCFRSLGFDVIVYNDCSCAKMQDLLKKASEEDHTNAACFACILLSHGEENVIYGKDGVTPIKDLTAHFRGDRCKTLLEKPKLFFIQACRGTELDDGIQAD
Target sequence (P55210 207-303 limits assumed): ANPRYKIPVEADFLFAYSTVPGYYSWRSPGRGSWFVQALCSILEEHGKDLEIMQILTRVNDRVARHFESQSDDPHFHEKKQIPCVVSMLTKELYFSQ
PK Bst: modulators of Bacillus stearothermophilus pyruvate kinase; purified pyruvate kinase, luminescence ATP production; ribose 5-phosphate activator present at AC10; actives 1.2% (n = 51,000); Potency, µM; in the data active = potency below about 11 µM; inconclusive = mostly about 12 µM to 25 µM;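 the screen sought inhibitors and activators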;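 note: scaled between full activation by ribose 5 phosphate and full inhibition by luteolin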
Caspase-1 inhib: blocks human caspase-1 allosterically or competitively. P29466. Potency, µM (top dose mostly 57.5 µM), for the others: top-dose activity change, negative = inhibition, hits mostly inhibitors. AID 900. Caspase-1 enzyme, Ac-WEHD-AFC fluorogenic rate. actives 0.03% (n = 75,000);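 note: plate controls were vehicle for no effect and no substrate for full effect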
Target sequence (P29466 120-297 limits assumed): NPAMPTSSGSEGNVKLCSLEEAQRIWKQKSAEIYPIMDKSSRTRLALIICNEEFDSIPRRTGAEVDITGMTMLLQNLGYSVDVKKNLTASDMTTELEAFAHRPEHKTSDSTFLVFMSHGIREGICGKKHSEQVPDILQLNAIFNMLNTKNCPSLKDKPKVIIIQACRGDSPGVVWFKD
Target sequence (P29466 317-404 limits assumed): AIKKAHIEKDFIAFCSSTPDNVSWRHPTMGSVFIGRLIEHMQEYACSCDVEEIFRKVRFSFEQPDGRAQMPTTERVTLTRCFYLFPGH
Tau fil binding: tau filament binding. P10636. recombinant tau filaments, thioflavin S fluorescence, 15 h; filaments grown with octadecylsulfate alongside compound. Potency, µM (titrated, usually from 57.1 µM), without a hit: at the highest dose activity change, negative = inhibition. actives 2% (n = 71,000);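 note: % is set by controls: 0 for no effect and ±100 for the full control effect; actives lower thioflavin S fluorescence by blocking filaments or displacing dye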
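His-tagged recombinant human tau (exons 2, 3, 10; 1 uM final) fibrillized with 30 uM sodium octadecylsulfate, 15 h at 37 C, in pH 7.4 HEPES buffer with 10 uM thioflavine S and 5 mM DTT. Reduced ThS fluorescence (450/510 nm) marks activity.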
Luciferase inh: inhibitors of firefly luciferase. Potency, µM (series often up to 57.1 µM), for the others: at the highest dose activity change, negative = inhibition, usual class: inhibitors. purified firefly luciferase, luminescence, 8 min. actives 2.2% (n = 72,000). P08659; note: % is set by controls: 0 for no effect and ±100 for the full control effect; nearly all actives have a fitted effect of over 40% in size
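Firefly luciferase (PKLight detection mix) with 10 uM ATP in pH 7.2 imidazole buffer (KCl, MgCl2, Tween 20, BSA). Compounds tested across a concentration series (qHTS). Luminescence read after 8 min at ambient temperature.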
* marks the source's active call; other numbers are inactive results; i = inactive; ? = inconclusive; . = not tested or not shown; ! = not confirmed by another sample; [ ] = remark or other dose. Unless noted, calls come from the whole dose curve; as a rule, active = well fitted curve in the direction sought with a large enough effect; inconclusive = small, poorly fitted or top-dose-only effect, or another doubt; inactive = no such curve, though single readings can be large; an effect the other way counts as inactive or inconclusive. Potency is the fitted concentration of half-maximal effect.

SMILES	Caspase-7 inhib	PK Bst	Caspase-1 inhib	Tau fil binding	Luciferase inh
CCC(=O)Nc1ccc(OC)cc1OC	-1.4%	>57	2.4%	-29.4%	0.9%
NC(N)=N[C@H](CC(=O)O)c1ccccc1	0.3%[11.5 µM]	.	0.4%[11.5 µM]	4.0%[11.4 µM]	0.5%[11.4 µM]
C=CCOC(=O)C(C#N)c1nc2ccccc2nc1N1CCC(C(=O)OCC)CC1 (centres undefined)	.	i	.	.	3.4%[25.5 µM]
Cc1cc2c(nc1C)CCCCN2C[C@H](O)CN1CCCc2nc(-c3ccc(Br)cc3)ccc21	-1.3%[11.5 µM]	.	-3.9%[11.5 µM]	.	-7.0%[11.4 µM]
N[C@H](C(=O)O)[C@H](OCc1ccccc1)C(=O)O	-0.6%	.	2.7%	34.9%	1.3%
O=C1C=C(N2CCN(c3ccccn3)CC2)C(=O)c2c(O)ccc(O)c21	-2.2%[11.5 µM]	.	-4.5%[11.5 µM]	1.58µM*	-15.1%[11.4 µM]
O=C(c1cc(C(F)(F)F)cc(C(F)(F)F)c1)N1CCC2(CCN(Cc3nccs3)CC2)CC1	0.1%	.	0.4%	-5.2%	1.3%[11.4 µM]
c1nc(N2CCNCC2)c2cc(-c3ccc4c(c3)OCO4)ccc2n1	-0.5%	.	0.3%	-4.7%	-0.9%[2.29 µM]
CCCCc1ccc(-c2nc(N)n[nH]2)cc1	0.8%	.	0.2%	7.8%	7.94µM*
CCN1CCC[C@@H]1CNC(=O)c1c(O)c(Cl)cc(Cl)c1OC	-0.6%	.	2.2%	-7.7%	1.3%
COc1ccc(Nc2nc(-c3sc(N)nc3C)cs2)cc1	-2.0%	i	-3.9%	12.6µM*	-21.1%
O=C(Nc1cccc(F)c1)N1CCCC2(CCN(C(=O)c3ccncc3)CC2)C1	-0.6%	.	-1.7%	7.0%	0.8%[11.4 µM]
O=C(CN1CCOCC1)Nc1ccc(-c2nc3ccccc3[nH]2)cc1	0.5%	i	-8.8%	3.7%	15.8µM*
CC(C)(C)N1C(=O)Cc2c1nc(N)c1c(N)nc(N3CCCCC3CO)c(C#N)c21 (centres undefined)	?	.	.	7.94µM*	-7.4%
CCNc1ncc2nc(-c3ccc(Cl)cc3)c(=O)n(-c3ccccc3)c2n1	?	.	.	151.0%	0.5%[11.4 µM]
CCOC(=O)C1CCN(c2nc3ccccc3nc2C(C#N)C(=O)OC(C)COC)CC1 (centres undefined)	.	5.59*	.	.	1.6%[25.5 µM]
CO[C@]1(NC(=O)[C@H](C(=O)O)c2ccc(O)cc2)C(=O)N2C(C(=O)O)=C(CSc3nnnn3C)CO[C@H]21	-0.3%[25.7 µM]	.	-0.9%[25.7 µM]	9.4%[25.6 µM]	-2.0%[25.5 µM]
COc1ccc(NC(=O)Nc2ccc(N(C)C)cc2)cc1	0.4%	.	0.5%	15.8µM*	12.6µM*
NC[C@@H]1O[C@H](c2ccccc2)Cc2c1ccc(O)c2O	-1.2%	.	1.6%	-8.8%	-1.4%
COc1cccc(C(=O)/C=C/Nc2cc(C)ccc2O)c1	-20.7%	5.62*	?	49.3%	7.94µM*
COc1ccc(OC)c(-c2cc(C(=O)N3CCN(c4ncccn4)CC3)c3ccccc3n2)c1	-6.2%	>57	-4.9%	-17.7%	-0.1%
Oc1ccc(Cc2nccc3cc(O)c(O)cc23)cc1O	?	.	.	6.2%[11.4 µM]	-1.7%[11.4 µM]
N#CC(C(=O)OCc1ccccc1)c1nc2ccccc2nc1N1CCOCC1 (centres undefined)	-15.8%	>57	?	2µM*	2.3%
O=C(O)[C@H]1CCCC[C@@H]1c1c2ccc(=O)c(O)c-2oc2c(O)c(O)ccc12	-16.9%[11.5 µM]	.	-0.3%[11.5 µM]	3.98µM*	-3.2%[11.4 µM]
c1ccc2c(c1)Cc1cc(CN3CCOCC3)ccc1-2	-2.9%	.	-0.9%	1.6%	12.6µM*
SMILES	Caspase-7 inhib	PK Bst	Caspase-1 inhib	Tau fil binding	Luciferase inh
Cc1nn(Cc2ccc(C(=O)Nc3nccs3)cc2)c(C)c1Cl	-1.8%	3.05*	-3.9%	33.9%	-1.4%
CCC(=O)CC(NC(=O)OC)c1ccc(F)cc1 (centres undefined)	0.5%[11.5 µM]	.	-3.5%[11.5 µM]	.	.
COc1cccc(C(=O)Nc2cccc(SC)c2)c1	-1.0%	.	-2.8%	-3.5%	12.6µM*
CNC[C@H](O)c1ccc(OC(=O)C(C)(C)C)c(OC(=O)C(C)(C)C)c1	0.4%[25.7 µM]	.	-4.2%[25.7 µM]	-19.5%[25.6 µM]	6.1%[25.5 µM]
Cc1cccc2[nH]c(-c3ccc(NC(=O)c4ccco4)cc3)nc12	-6.9%	?	?	386.4%	15.8µM*
c1ccc(CNc2nc(-c3ccc4c(c3)OCO4)nc3ccccc23)cc1	-7.6%	.	-8.2%	201.9%	3.0%[2.29 µM]
COc1ccccc1Nc1nc(-c2cccs2)cs1	-3.5%	.	-2.2%	12.6µM*	12.6µM*
O=C(O)CCCCn1ccc(=O)[nH]c1=O	1.4%[11.5 µM]	.	0.2%[11.5 µM]	1.5%[11.4 µM]	1.0%[11.4 µM]
COC(=O)Cn1c(C(=O)N2CCCC2)cc2c1C[C@H]1CN(C(=O)c3ccccc3)[C@@](Cc3ccccc3)(C(=O)OC)[C@@H]21	-0.8%	.	-3.2%	0.2%	.
COCCCn1c(=N)c(C(=O)NCc2ccc3c(c2)OCO3)cc2c(=O)n3ccccc3nc21	-16.2%	>57	-10.1%	10µM*	1.9%
CN(C)CC(C)(C)CNC(=O)c1ccc(Cc2nc3ccccc3[nH]2)cc1	-1.9%	.	-1.9%	.	.
CCCCCCC1=Cc2cc(OC)c(OC)cc2C(C(C(C)=O)C(=O)OCC)O1 (centres undefined)	-0.5%[11.5 µM]	.	-1.6%[11.5 µM]	.	.
O=C(c1ccc(-n2c(=O)c(=O)[nH]c3ccccc32)cc1)N1CCCN(Cc2ccccc2)CC1	0.6%	.	-4.5%	.	.
Nc1nonc1-c1nc2ccccc2[nH]1	-0.4%	.	-0.3%	-4.3%	-0.2%
COCCOC(=O)/C=C1/NC(=O)CS1	0.8%	>57	-0.4%	0.3%	1.2%
O=c1c(-c2ccccc2)n[nH]c2ccccc12	-3.9%	i	-3.8%	-10.2%	12.6µM*
COc1ccc2c(c1)S/C(=C\C(=O)c1ccncc1)N2C	?	.	?	48.3%	5.01µM*
CC(C)CN1C(=O)c2ccc(C(=O)Nc3nccs3)cc2C1=O	-0.4%	.	0.6%	-24.6%	12.6µM*
CCc1ccc(CNc2ccc(O)cc2)cc1	-27.7%	.	?	10µM*	-9.1%
CC(=O)OC[C@@H]1O[C@@H](O/N=C2/C[C@@H](O)[C@@H](O)[C@@H]3[C@@H]4C(=O)N(Cc5ccc6c(c5)OCO6)C(=O)[C@H]4CC[C@@H]23)[C@H](OC(C)=O)[C@H](OC(C)=O)[C@@H]1OC(C)=O	0.7%[11.5 µM]	.	2.4%[11.5 µM]	.	-0.7%[11.4 µM]
O=C(CCc1nc2ccccc2[nH]1)Nc1ccccc1	-0.7%	>57	1.2%	-6.4%	-2.0%
Cc1cc(NC(=O)c2cc3ccccc3o2)cc(C)c1OCC(=O)N1CCOCC1	-0.2%	.	0.4%	9.7%	15.8µM*
COc1ccccc1CN1CC[C@@]2(CCCN(C(=O)c3cccc(F)c3)C2)C1	-0.3%	.	-3.9%	8.3%	-0.9%[11.4 µM]
COc1cccc(C=Nc2ccc3c(c2)OCCO3)c1O	-2.3%	?	-3.4%	-1.0%	3.98µM*
